# Article PMC11062922 (Nature Chemical Biology, 2023)
# Read-outs that look alike come from different tables or passages of the source.
# What was measured:
# [1] = test system: ERN1; settings: read-out: apparent Kd, n = 1
# [2] = test system: GAK; settings: read-out: apparent Kd, n = 1
# [3] = compound concentrations:100 nM and 1000 nM (sheet 'Lestaurtinib' of Supplementary Table 1),run:Lestaurtinib_02496_R1,Plate:MR013
# [4] = compound concentrations:100 nM and 1000 nM (sheet 'Lestaurtinib' of Supplementary Table 1),run:Lestaurtinib_02496_R2,Plate:MR013
# [5] = compound concentrations:100 nM and 1000 nM (sheet 'Lestaurtinib' of Supplementary Table 1),run:Lestaurtinib_02496_R3,Plate:MR013
# [6] = compound concentrations:100 nM and 1000 nM (sheet 'Lestaurtinib' of Supplementary Table 1),run:Lestaurtinib_02577_R1,Plate:MR016
substance,measurement,setting,value
Lestaurtinib,potency estimated from few doses,[1]; [3],79.9 nM
same,potency estimated from few doses,[1]; [4],82.7 nM
same,potency estimated from few doses,[1]; [5],62.6 nM
same,potency estimated from few doses,"[1]; compound concentrations:100 nM and 1000 nM (sheet 'Lestaurtinib' of Supplementary Table 1),run:Lestaurtinib_02566_R2,Plate:MR014",99.9 nM
same,potency estimated from few doses,"[1]; compound concentrations:100 nM and 1000 nM (sheet 'Lestaurtinib' of Supplementary Table 1),run:Lestaurtinib_02572_R2,Plate:MR015",67.3 nM
same,potency estimated from few doses,[1]; [6],81.4 nM
same,potency estimated from few doses,"[1]; compound concentrations:100 nM and 1000 nM (sheet 'Lestaurtinib' of Supplementary Table 1),run:Lestaurtinib_02577_R2,Plate:MR016",61.5 nM
same,potency estimated from few doses,"[1]; compound concentrations:100 nM and 1000 nM (sheet 'Lestaurtinib' of Supplementary Table 1),run:Lestaurtinib_02577_R3,Plate:MR016",56.2 nM
same,potency estimated from few doses,"[1]; compound concentrations:100 nM and 1000 nM (sheet 'Lestaurtinib' of Supplementary Table 1),run:Lestaurtinib_02584_R1,Plate:MR017",49.6 nM
same,potency estimated from few doses,"[1]; compound concentrations:100 nM and 1000 nM (sheet 'Lestaurtinib' of Supplementary Table 1),run:Lestaurtinib_02584_R2,Plate:MR017",50.5 nM
same,potency estimated from few doses,"[1]; compound concentrations:100 nM and 1000 nM (sheet 'Lestaurtinib' of Supplementary Table 1),run:Lestaurtinib_02584_R3,Plate:MR017",79.4 nM
same,potency estimated from few doses,"[1]; compound concentrations:100 nM and 1000 nM (sheet 'Lestaurtinib' of Supplementary Table 1),run:Lestaurtinib_02601_R1,Plate:MR018",73.5 nM
same,potency estimated from few doses,"[1]; compound concentrations:100 nM and 1000 nM (sheet 'Lestaurtinib' of Supplementary Table 1),run:Lestaurtinib_02601_R2,Plate:MR018",93.1 nM
same,potency estimated from few doses,"[1]; compound concentrations:100 nM and 1000 nM (sheet 'Lestaurtinib' of Supplementary Table 1),run:Lestaurtinib_02601_R3,Plate:MR018",63.8 nM
same,potency estimated from few doses,"[1]; compound concentrations:100 nM and 1000 nM (sheet 'Lestaurtinib' of Supplementary Table 1),run:Lestaurtinib_02606_R1,Plate:MR019",79.4 nM
same,potency estimated from few doses,"[1]; compound concentrations:100 nM and 1000 nM (sheet 'Lestaurtinib' of Supplementary Table 1),run:Lestaurtinib_02606_R2,Plate:MR019",83.8 nM
same,potency estimated from few doses,"[1]; compound concentrations:100 nM and 1000 nM (sheet 'Lestaurtinib' of Supplementary Table 1),run:Lestaurtinib_02606_R3,Plate:MR019",87.5 nM
same,potency estimated from few doses,"[1]; compound concentrations:100 nM and 1000 nM (sheet 'Lestaurtinib' of Supplementary Table 1),run:Lestaurtinib_02624_R1,Plate:MR020",87.4 nM
same,potency estimated from few doses,"[1]; compound concentrations:100 nM and 1000 nM (sheet 'Lestaurtinib' of Supplementary Table 1),run:Lestaurtinib_02624_R2,Plate:MR020",94.5 nM
same,potency estimated from few doses,"[1]; compound concentrations:100 nM and 1000 nM (sheet 'Lestaurtinib' of Supplementary Table 1),run:Lestaurtinib_02624_R3,Plate:MR020",93.4 nM
same,potency estimated from few doses,"[1]; compound concentrations:100 nM and 1000 nM (sheet 'Lestaurtinib' of Supplementary Table 1),run:Lestaurtinib_02724_R1,Plate:MR021",90.7 nM
same,potency estimated from few doses,"[1]; compound concentrations:100 nM and 1000 nM (sheet 'Lestaurtinib' of Supplementary Table 1),run:Lestaurtinib_02724_R2,Plate:MR021",92.1 nM
same,potency estimated from few doses,"[1]; compound concentrations:100 nM and 1000 nM (sheet 'Lestaurtinib' of Supplementary Table 1),run:Lestaurtinib_02724_R3,Plate:MR021",78.5 nM
same,potency estimated from few doses,"[1]; compound concentrations:100 nM and 1000 nM (sheet 'Lestaurtinib' of Supplementary Table 1),run:Lestaurtinib_02741_R1,Plate:MR023",83.9 nM
same,potency estimated from few doses,"[1]; compound concentrations:100 nM and 1000 nM (sheet 'Lestaurtinib' of Supplementary Table 1),run:Lestaurtinib_02741_R2,Plate:MR023",80 nM
same,potency estimated from few doses,"[1]; compound concentrations:100 nM and 1000 nM (sheet 'Lestaurtinib' of Supplementary Table 1),run:Lestaurtinib_02741_R3,Plate:MR023",69.3 nM
same,potency estimated from few doses,"[1]; compound concentrations:100 nM and 1000 nM (sheet 'Lestaurtinib' of Supplementary Table 1),run:Lestaurtinib_02748_R3,Plate:MR024",74.4 nM
same,potency estimated from few doses,"[1]; compound concentrations:100 nM and 1000 nM (sheet 'Lestaurtinib' of Supplementary Table 1),run:Lestaurtinib_02752_R2,Plate:MR025",57.7 nM
same,potency estimated from few doses,"[1]; compound concentrations:100 nM and 1000 nM (sheet 'Lestaurtinib' of Supplementary Table 1),run:Lestaurtinib_02765_R2,Plate:MR026",84.8 nM
same,potency estimated from few doses,"[1]; compound concentrations:100 nM and 1000 nM (sheet 'Lestaurtinib' of Supplementary Table 1),run:Lestaurtinib_02765_R3,Plate:MR026",113 nM
same,potency estimated from few doses,"[1]; compound concentrations:100 nM and 1000 nM (sheet 'Lestaurtinib' of Supplementary Table 1),run:Lestaurtinib_02766_R1,Plate:MR027",29.6 nM
same,potency estimated from few doses,"[1]; compound concentrations:100 nM and 1000 nM (sheet 'Lestaurtinib' of Supplementary Table 1),run:Lestaurtinib_02766_R2,Plate:MR027",54.9 nM
same,potency estimated from few doses,"[1]; compound concentrations:100 nM and 1000 nM (sheet 'Lestaurtinib' of Supplementary Table 1),run:Lestaurtinib_02766_R3,Plate:MR027",73.5 nM
same,potency estimated from few doses,"[1]; compound concentrations:100 nM and 1000 nM (sheet 'Lestaurtinib' of Supplementary Table 1),run:Lestaurtinib_02768_R1,Plate:MR028",51.4 nM
same,potency estimated from few doses,"[1]; compound concentrations:100 nM and 1000 nM (sheet 'Lestaurtinib' of Supplementary Table 1),run:Lestaurtinib_02768_R2,Plate:MR028",55.4 nM
same,potency estimated from few doses,"[1]; compound concentrations:100 nM and 1000 nM (sheet 'Lestaurtinib' of Supplementary Table 1),run:Lestaurtinib_02795_R2,Plate:MR022",59.6 nM
same,potency estimated from few doses,"[1]; compound concentrations:100 nM and 1000 nM (sheet 'Lestaurtinib' of Supplementary Table 1),run:Lestaurtinib_02802_R1,Plate:MR029",60.8 nM
same,potency estimated from few doses,"[1]; compound concentrations:100 nM and 1000 nM (sheet 'Lestaurtinib' of Supplementary Table 1),run:Lestaurtinib_02802_R3,Plate:MR029",176 nM
same,potency estimated from few doses,"[1]; compound concentrations:100 nM and 1000 nM (sheet 'Lestaurtinib' of Supplementary Table 1),run:Lestaurtinib_02896_R3,Plate:MR030",48.9 nM
same,potency estimated from few doses,"[1]; compound concentrations:100 nM and 1000 nM (sheet 'Lestaurtinib' of Supplementary Table 1),run:Lestaurtinib_03172_R2,Plate:MR031",68.4 nM
same,potency estimated from few doses,"[1]; compound concentrations:100 nM and 1000 nM (sheet 'Lestaurtinib' of Supplementary Table 1),run:Lestaurtinib_03172_R3,Plate:MR031",71.8 nM
same,potency estimated from few doses,"[2]; compound concentrations:100 nM and 1000 nM (sheet 'Lestaurtinib' of Supplementary Table 1),run:Lestaurtinib_02339_R1,Plate:MR001",681 nM
same,potency estimated from few doses,"[2]; compound concentrations:100 nM and 1000 nM (sheet 'Lestaurtinib' of Supplementary Table 1),run:Lestaurtinib_02339_R2,Plate:MR001",515 nM
same,potency estimated from few doses,"[2]; compound concentrations:100 nM and 1000 nM (sheet 'Lestaurtinib' of Supplementary Table 1),run:Lestaurtinib_02339_R3,Plate:MR001",744 nM
same,potency estimated from few doses,"[2]; compound concentrations:100 nM and 1000 nM (sheet 'Lestaurtinib' of Supplementary Table 1),run:Lestaurtinib_02364_R2,Plate:MR002",838 nM
same,potency estimated from few doses,"[2]; compound concentrations:100 nM and 1000 nM (sheet 'Lestaurtinib' of Supplementary Table 1),run:Lestaurtinib_02364_R3,Plate:MR002",670 nM
same,potency estimated from few doses,"[2]; compound concentrations:100 nM and 1000 nM (sheet 'Lestaurtinib' of Supplementary Table 1),run:Lestaurtinib_02367_R1,Plate:MR003",703 nM
same,potency estimated from few doses,"[2]; compound concentrations:100 nM and 1000 nM (sheet 'Lestaurtinib' of Supplementary Table 1),run:Lestaurtinib_02367_R2,Plate:MR003",797 nM
same,potency estimated from few doses,"[2]; compound concentrations:100 nM and 1000 nM (sheet 'Lestaurtinib' of Supplementary Table 1),run:Lestaurtinib_02367_R3,Plate:MR003",731 nM
same,potency estimated from few doses,"[2]; compound concentrations:100 nM and 1000 nM (sheet 'Lestaurtinib' of Supplementary Table 1),run:Lestaurtinib_02381_R2,Plate:MR004",635 nM
same,potency estimated from few doses,"[2]; compound concentrations:100 nM and 1000 nM (sheet 'Lestaurtinib' of Supplementary Table 1),run:Lestaurtinib_02407_R1,Plate:MR005",718 nM
same,potency estimated from few doses,"[2]; compound concentrations:100 nM and 1000 nM (sheet 'Lestaurtinib' of Supplementary Table 1),run:Lestaurtinib_02407_R2,Plate:MR005",809 nM
same,potency estimated from few doses,"[2]; compound concentrations:100 nM and 1000 nM (sheet 'Lestaurtinib' of Supplementary Table 1),run:Lestaurtinib_02407_R3,Plate:MR005",702 nM
same,potency estimated from few doses,"[2]; compound concentrations:100 nM and 1000 nM (sheet 'Lestaurtinib' of Supplementary Table 1),run:Lestaurtinib_02422_R1,Plate:MR006",425 nM
same,potency estimated from few doses,"[2]; compound concentrations:100 nM and 1000 nM (sheet 'Lestaurtinib' of Supplementary Table 1),run:Lestaurtinib_02422_R2,Plate:MR006",9.54 nM
same,potency estimated from few doses,"[2]; compound concentrations:100 nM and 1000 nM (sheet 'Lestaurtinib' of Supplementary Table 1),run:Lestaurtinib_02422_R3,Plate:MR006",725 nM
same,potency estimated from few doses,"[2]; compound concentrations:100 nM and 1000 nM (sheet 'Lestaurtinib' of Supplementary Table 1),run:Lestaurtinib_02437_R1,Plate:MR007",654 nM
same,potency estimated from few doses,"[2]; compound concentrations:100 nM and 1000 nM (sheet 'Lestaurtinib' of Supplementary Table 1),run:Lestaurtinib_02437_R2,Plate:MR007",698 nM
same,potency estimated from few doses,"[2]; compound concentrations:100 nM and 1000 nM (sheet 'Lestaurtinib' of Supplementary Table 1),run:Lestaurtinib_02437_R3,Plate:MR007",58.5 nM
same,potency estimated from few doses,"[2]; compound concentrations:100 nM and 1000 nM (sheet 'Lestaurtinib' of Supplementary Table 1),run:Lestaurtinib_02438_R1,Plate:MR008",700 nM
same,potency estimated from few doses,"[2]; compound concentrations:100 nM and 1000 nM (sheet 'Lestaurtinib' of Supplementary Table 1),run:Lestaurtinib_02438_R2,Plate:MR008",667 nM
same,potency estimated from few doses,"[2]; compound concentrations:100 nM and 1000 nM (sheet 'Lestaurtinib' of Supplementary Table 1),run:Lestaurtinib_02438_R3,Plate:MR008",750 nM
same,potency estimated from few doses,"[2]; compound concentrations:100 nM and 1000 nM (sheet 'Lestaurtinib' of Supplementary Table 1),run:Lestaurtinib_02473_R3,Plate:MR010",59.2 nM
same,potency estimated from few doses,"[2]; compound concentrations:100 nM and 1000 nM (sheet 'Lestaurtinib' of Supplementary Table 1),run:Lestaurtinib_02482_R1,Plate:MR011",870 nM
same,potency estimated from few doses,"[2]; compound concentrations:100 nM and 1000 nM (sheet 'Lestaurtinib' of Supplementary Table 1),run:Lestaurtinib_02482_R2,Plate:MR011",804 nM
same,potency estimated from few doses,"[2]; compound concentrations:100 nM and 1000 nM (sheet 'Lestaurtinib' of Supplementary Table 1),run:Lestaurtinib_02482_R3,Plate:MR011",707 nM
same,potency estimated from few doses,"[2]; compound concentrations:100 nM and 1000 nM (sheet 'Lestaurtinib' of Supplementary Table 1),run:Lestaurtinib_02487_R2,Plate:MR012",783 nM
same,potency estimated from few doses,[2]; [3],552 nM
same,potency estimated from few doses,[2]; [4],507 nM
same,potency estimated from few doses,[2]; [5],639 nM
same,potency estimated from few doses,"[2]; compound concentrations:100 nM and 1000 nM (sheet 'Lestaurtinib' of Supplementary Table 1),run:Lestaurtinib_02566_R1,Plate:MR014",580 nM
same,potency estimated from few doses,"[2]; compound concentrations:100 nM and 1000 nM (sheet 'Lestaurtinib' of Supplementary Table 1),run:Lestaurtinib_02566_R3,Plate:MR014",806 nM
same,potency estimated from few doses,"[2]; compound concentrations:100 nM and 1000 nM (sheet 'Lestaurtinib' of Supplementary Table 1),run:Lestaurtinib_02572_R1,Plate:MR015",486 nM
same,potency estimated from few doses,"[2]; compound concentrations:100 nM and 1000 nM (sheet 'Lestaurtinib' of Supplementary Table 1),run:Lestaurtinib_02572_R3,Plate:MR015",627 nM
same,potency estimated from few doses,[2]; [6],484 nM
